Sa ugtP lethal – compounds lethal to S. aureus RN4220 ugtP deletion mutant; OD600 growth, 16 h; growth inhibition, % (no concentration beside the values); 0.54% of 330,000 active; AID 1259309; in the data active = growth inhibition above about 68%;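 note: plate controls were untreated wells for no effect and antibiotic for full effect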
VHR inh abs – inhibitors of human VHR1 phosphatase (DUSP3). recombinant VHR phosphatase, pNPP absorbance. inhibition, % at 13.3 µM. 0.52% of 290,000 active. AID 1654; in the data active = inhibition above about 50%
Target sequence (P51452 whole entry, looked up): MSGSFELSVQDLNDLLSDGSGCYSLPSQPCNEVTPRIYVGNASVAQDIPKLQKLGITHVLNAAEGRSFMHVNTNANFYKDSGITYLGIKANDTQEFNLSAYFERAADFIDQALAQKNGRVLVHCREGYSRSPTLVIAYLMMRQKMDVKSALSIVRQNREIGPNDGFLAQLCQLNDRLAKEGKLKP
SSB-PriA inh – inhibitors of Klebsiella pneumoniae PriA binding to SSB C-terminal tail. 0.6% of 430,000 active. inhibition, % at 33 µM. AID 1272365. AlphaScreen SSBct-PriA binding, biotinylated peptide; in the data active = inhibition mostly above about 37%, no sharp cut-off; inactive = mostly below about 20%;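 note: plate controls were negative control peptide for no effect and reference peptide for full effect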
CCHFV vOTU inh – blocks the CCHF virus ovarian tumor domain protease. CCHFV vOTU protease, Pep-AMC fluorescence. inhibition, % at 11.5 µM. 0.55% of 370,000 active. AID 651958; in the data active = inhibition above about 30%; note: 0% = vehicle wells with enzyme and 100% = no enzyme wells
RN4220 kill – kills Staphylococcus aureus RN4220. S. aureus RN4220 growth, OD600, 16 h. inhibition, % (no concentration beside the values). 0.33% of 330,000 active; in the data active = inhibition above about 85%;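 note: plate controls were untreated cells for no effect and reference antibiotic for full effect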
Starred values were filed as active, the others as inactive; . = not tested or not shown; + = active, no number; ! = a repeat was not active. The list is not random: actives were taken first. Their share in the collection is about 1.5%.

SMILES	Sa ugtP lethal	VHR inh abs	SSB-PriA inh	CCHFV vOTU inh	RN4220 kill
Cc1ccc(CNC(=O)c2ccc(NC(=O)CCS(=O)(=O)c3cccs3)cc2)cc1	2	15	-12	-12	5
CCOC(=O)c1ccc(OCC2c3cc(OC)c(OC)cc3CCN2C(=O)c2ccco2)cc1 (stereo not given)	.	.	9	.	.
CN(C)CCCN(C(=O)c1ccc([N+](=O)[O-])o1)c1nc2cc3c(cc2s1)OCO3	14	14	10	51*	4
CCOC(=O)C1=C(C)Nc2ccccc2NC1=NS(=O)(=O)c1ccccc1	.	.	-25	.	.
O=C1c2cccc3c(Cl)ccc(c23)C(=O)N1CCc1ccccc1	.	.	0	.	.
O=C(CSc1nnc(-c2ccncc2)o1)Nc1c(Cl)cccc1Cl	.	.	-20	.	.
O=[N+]([O-])c1ccccc1-c1cc(-c2ccccc2)cc(-c2ccccc2)[n+]1Cc1ccccc1Cl	98*	.	10	4	86*
Cc1ccc(C)c(-c2nnc(NC(=O)c3ccc([N+](=O)[O-])o3)o2)c1	90*	.	10	4	6
Cc1ccc(C(C)C)c(OCc2ccc(C(=O)NN=Cc3ccc(O)c(O)c3)cc2)c1	100*	.	4	.	58
CCCN1CCCc2cc(CCNC(=O)C(=O)NCc3ccccc3Cl)ccc21	.	.	-19	.	.
CCN1CCCc2cc(CCNC(=O)c3ccc4c(c3)OCO4)ccc21	.	.	65*	.	.
CCc1ccc(Nc2n[n+](-c3ccccc3)c(-c3ccc(OC)c(Br)c3)s2)cc1	-1	20	56*	12	1
CCCN1CCCc2cc(CCNS(=O)(=O)c3ccccc3Cl)ccc21	.	.	+!	.	.
CCOC(=O)Nc1cc(C)nn1-c1nc(-c2ccc(F)cc2)cs1	.	.	-10	.	.
Cc1ccc2[nH]c(-c3cccc(N)c3)cc2c1	-1	15	39*	2	-3
O=C(CN1CCCc2ccccc21)N/N=C\c1ccco1	.	.	25	.	.
O=C(NCc1ccc(F)cc1)C1CC(=O)N(C2CCCCCCC2)C1 (stereo not given)	-1	56*	-5	1	-1
O=c1c2ccccc2nc(-c2ccc(Cl)c(Cl)c2)n1O	41	29	4	4	65
Cc1ccc([N+](=O)[O-])cc1S(=O)(=O)Nc1ccc(-c2cn3c(n2)SCC3)cc1	.	.	39*	.	.
CCc1ccccc1NC(=O)c1cc(S(=O)(=O)N2CCN(c3ccccc3)CC2)ccc1F	.	.	-9	.	.
COc1ccc2[nH]c3nc(SCC(=O)NNC(=O)c4ccc(OC)c(OC)c4)nnc3c2c1	-3	32	-5	-5	-2
O=C(Nc1nnc(-c2ccc3c(c2)CCCC3)o1)c1ccc(Cl)cc1Cl	100*	11	-16	9	99*
C=CCn1c(O)c(C(C)=O)c(=O)[nH]c1=O	.	.	-8	.	.
O=[N+]([O-])c1ccc(N2CCCCC2)cc1O	.	.	74*	.	.
COc1ccc(C2CCCCN(C(=O)c3csc(C)n3)C2)cc1 (stereo not given)	.	.	7	.	.
SMILES	Sa ugtP lethal	VHR inh abs	SSB-PriA inh	CCHFV vOTU inh	RN4220 kill
CCC(CO)Oc1cc(NCc2cc(C)cc(C)c2)c2ncn(C(C)C)c2c1 (stereo not given)	-11	.	55*	8	2
CC1(O)CC(c2ccc(Cl)cc2)=NN1C(=O)c1ccc([N+](=O)[O-])cc1 (stereo not given)	98*	-11	2	3	99*
O=[N+]([O-])c1ccc(O)c(-c2nc(-c3ccccc3)c(-c3cccs3)[nH]2)c1	85*	26	-8	3	87*
CN(C)CCNC(=O)c1ccc(CS(=O)(=O)c2c(Cl)cccc2Cl)o1	12	21	0	-2	8
COC(=O)COc1ccc(NC(=O)Cn2nc(-c3ccccc3)c3ccccc3c2=O)cc1	8	7	-9	-1	2
CCOC(=O)c1ccc(N2CCCCC2)c(NS(=O)(=O)c2cccc(C(F)(F)F)c2)c1	88*	24	-6	9	1
CCCCNC(=O)Cc1csc2nc(-c3ccc(F)cc3)cn12	.	.	0	.	.
O=C(c1cccs1)N1N=C(c2ccccc2)C[C@H]1c1ccc2nccnc2c1	.	.	-1	.	.
COC(=O)c1sccc1S(=O)(=O)N1CC(Oc2ccccc2F)CC1C(=O)OC (stereo not given)	.	.	-3	.	.
CC(=O)Nc1cccc2ncccc12	8	3	0	2	1
N#Cc1nc(-c2cccs2)oc1NCc1ccccc1Cl	-2	-15	45*	-106	-4
COc1cc2c(cc1OC)CN(CC(O)COC1CCCC1)CC2 (stereo not given)	.	.	-12	.	.
CCOc1ccc(-c2cc(C)[n+](CCc3ccc(OC)c(OC)c3)c(-c3ccc(OCC)cc3)c2)cc1	100*	-35	21	29	100*
O=C(Cc1ccccc1Cl)Nc1cnn(C2CCOCC2)c1	.	.	-15	.	.
Cc1ccc(/C=C/S(=O)(=O)N2CCN(c3ccc(-c4cccs4)nn3)CC2)cc1	.	.	-2	.	.
COc1cccc(N2CC(C(=O)N3CCc4nc(NC(=O)c5cnccn5)sc4C3)CC2=O)c1 (stereo not given)	.	.	-12	.	.
Nc1nc2c(s1)CCc1ccccc1-2	1	6	56*!	-8	5
